Experimental findings from ChEMBL document CHEMBL3988442, “University of Dundee, Small-Polar-MMV Screening Library” (2021) are described below.

The test concerns the target AMP-activated protein kinase, AMPK (Homo sapiens) (UniProt P54646+O43741+P54619+Q9UGJ0+Q9Y478+Q13131+Q9UGI9). The experiment in a line: AMP-dependent Kinase enzyme assay. An in vitro enzyme assay that detects ADP turnover that is directly proportional to AMPK activity. This uses naive AMPK that is activated during the assay with MK-8722. The arrangement: scale not given: direction of the effect not stated beside the values. Particulars: 30 µM. Format: functional.
With `COc1ccc2c(c1)OCC(CNC1CCc3ncnn3C1)=C2` (stereo not given), the Percent Effect stood at 7.82%.

`CCn1ncnc1C(C)Nc1cc(C2CCNCC2)nc(C)n1` (stereo not given): the Percent Effect is -7.46%.

Regarding `Cc1cccc(S(=O)(=O)NC2CCN(CC(F)(F)F)C2)c1` (stereo not given), the Percent Effect was -6.29%.

Consider `CN(Cc1nnnn1C1CC1)CC1COc2ccccc2O1` (stereo not given), for which the Percent Effect came to 4.32%.

As for `CN(Cc1noc(-c2ccccc2)n1)C(=O)CSc1nnc(N)s1`, the Percent Effect came to 1.22%.

Turning to `Cc1ccc2ncccc2c1CN1CC[C@H](N(C)C)[C@H](CCC(=O)O)C1`, the Percent Effect was -2.6%.

`Cc1nn(C)c(C)c1CC(=O)NCC1(C(N)=O)CCOCC1`: the Percent Effect is -4.43%.

For the compound `CCc1c(C)nc(-n2nc(-c3cccs3)cc2N)[nH]c1=O`, the Percent Effect is -6.28%.

With `CCOCCC(=O)NC(c1noc(C)n1)c1ccccc1F` (stereo not given), the Percent Effect was found to be 1.15%.

On to `CN(C)C(=O)N1CCN(c2cc(N3CCCC3CO)ncn2)CC1` (stereo not given), for which the Percent Effect was -3.16%.

For the compound `COc1ccccc1CN(C)C(=O)C[S+]([O-])Cc1cc(C)on1` (stereo not given), the Percent Effect was -2.86%.

As to `CCc1c(C)nn2c(O)cc(C3CCN(C(=O)c4ccccn4)C3)nc12` (stereo not given), the Percent Effect amounted to 4.34%.

In the case of `O=S(=O)(c1cn[nH]c1)N1CCCC(O)(CN2CCOCC2)CC1` (stereo not given), the Percent Effect amounted to 13.3%.

For `Cc1nc(COc2ccc(S(=O)(=O)N(C)C)cc2)sc1C`, the Percent Effect turned out to be 5.76%.

Turning to `CCc1nc(CN(C)C(=O)CSC)no1`, the Percent Effect worked out at 1.82%.

For the compound `CCC(=O)N1CCOC(c2cc(Nc3nncs3)cc(C)n2)C1` (stereo not given), the Percent Effect came to 23%.

`CCOCCC(=O)N(CCC#N)c1ccc(C)c(C)c1`: the Percent Effect was -0.0952%.

Regarding `CCCc1nc(C)cc(N2Cc3cnn(CCO)c3C2)n1`, the Percent Effect was 5.18%.

Take `CC(c1ccc(F)cc1F)N1CCN(CCN2CCCC2=O)CC1` (stereo not given): the Percent Effect is -18%.

Turning to `CC(C(=O)N1CCCC1)N1CCN(c2ncc(Cl)cn2)CC1` (stereo not given), the Percent Effect was -1.02%.

In the case of `COc1ccc(CC(C)Nc2cccc(SC)c2)cc1` (stereo not given), the Percent Effect was -5.64%.

For `COC(=O)c1ccc(CCn2cnc(C#N)n2)cc1`, the Percent Effect was -2.56%.

As for `Cc1cc(NC(=O)C2CCN(c3nnc(C)c(C)c3C#N)CC2)no1`, the Percent Effect was -48.4%.

As to `Cc1cc(C(=O)N2CC[C@H](N3CCN(C)CC3)[C@H](CCCO)C2)n(C)n1`, the Percent Effect stood at 10.5%.

On to `c1ccc(CCN2CCC(OCC3CCCCO3)CC2)nc1` (stereo not given), for which the Percent Effect is 11.2%.

Turning to `NC1CCCN(Cc2cccc(C(F)(F)F)c2)C1=O` (stereo not given), the Percent Effect is -0.911%.

Regarding `CCc1nc(CCNc2ncccc2C#N)sc1C`, the Percent Effect is -3.24%.

Turning to `Cn1cccc1CNCC1CCCn2cc(C(C)(C)C)nc21` (stereo not given), the Percent Effect was -0.856%.

Consider `Cc1c(NC(=O)NC(C)CCO)cccc1OC1CCCC1` (stereo not given), for which the Percent Effect was -7.69%.

Consider `CC(C)COc1cncc(N2CCCN(c3ncccn3)CC2)n1`, for which the Percent Effect came out at 65.1%.

For the compound `CN(C)c1ccc(C(=O)Nc2ccn(CCc3ccncc3)n2)cn1`, the Percent Effect was determined as 14.4%.

As to `CCOC(=O)C1(NC(=O)CCNc2cc(C)ccc2OC)CCCCC1`, the Percent Effect is 6.8%.

`CN1CCCC1CCNC(=O)c1ccccc1-n1cnc(CN)c1` (stereo not given): the Percent Effect came to 7.02%.

For `CC1CCN(Cc2ccccc2CNC(=O)C2CNC(=O)N2)CC1` (stereo not given), the Percent Effect is -1.18%.

On to `CCOCCN1CCN(c2ncccc2C#N)CC1CC` (stereo not given), for which the Percent Effect came to 4.43%.

On to `CC1CN(CC(=O)NCCc2ccccc2)CCN1c1nccs1` (stereo not given), for which the Percent Effect worked out at 25.7%.

For the compound `OCCc1cc(C2CCCN2c2ncccn2)n[nH]1` (stereo not given), the Percent Effect came to 11.9%.

On to `Cc1cc(C(=O)NC(C)CC(=O)c2ccco2)[nH]n1` (stereo not given), for which the Percent Effect came to 2.92%.

Consider `Cn1ccc(C(=O)N2CCCC2c2cc[nH]n2)n1` (stereo not given), for which the Percent Effect turned out to be 4.63%.

Consider `O=C(NCc1nncn1C1CC1)c1cccnc1Oc1ccccc1`, for which the Percent Effect turned out to be 1.39%.
